From PubChem BioAssay (NCI)
The panel holds about 83,000 compounds, 20% with a hit somewhere; the sample as a whole holds those more often.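 Cells were grown in 96-well plates and exposed to the test compound at a single concentration for 48 hours; results are reported as percent growth, with values below 10 considered active.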 Unmarked numbers belong to inactive results. Active and inactive are the calls of the source.

system: SR leukemia; assay: NCI-60 one-dose screen, 48 h (100 = growth as untreated, 0 = no growth, -100 = all killed); settings: 10 µM
Method: Growth inhibition of the SR human tumor cell line is measured as a screen for anti-cancer activity. Cells are grown in 96 well plates and exposed to the test compound for 48 hours. Compounds are tested at a single concentration, which is 10^-5 M for most compounds. The reported endpoint is percent growth (GI% or GIPRCNT), where numbers from 0 - 100% represent growth inhibition, and numbers from -100% - 0 represent cell death. For example, a value of 40 represents 60% growth inhibition. A value of 0 means no net growth occurred over the course of the experiment. A value of -40 indicates 40% of cells at the beginning of the experiment died by the end of the experiment. A value of -100 means all cells are dead at the end of the experiment.
NCI-60 Human Tumor Cell Lines Screen was performed using the standard one-dose NCI protocol, which is described in more detail at https://dtp.cancer.gov/discovery_development/nci-60/default.htm.
Compounds with GIPRCNT values below 10 were considered active. Activity score was based on GIPRCNT using the following formula: […]
Score is 0 for GIPRCNT values of 100 or above, 50 for GIPRCNT values of 0, and 100 for GIPRCNT values of -100.

SMILES | growth
[2H]C([2H])([2H])Oc1ccc2ncc(C#Cc3cncc(C(=O)Nc4ccc(CN5CCN(C)CC5)c(C(F)(F)F)c4)c3)n2n1 | -9.99% (active)
COc1ccc(CN2[C@@H](C(=O)NCc3ccc(C(=O)NO)cc3)Cc3c([nH]c4ccccc34)[C@@H]2C2CC2)cc1 | 15.2%
C/C(=C\c1ccc(O)cc1O)c1ccc2ccc(O)cc2[o+]1 | 20.2%
COc1ccc2c3nc4cc(C)c(C)cc4nc3n(CCN(C)C)c2c1 | 9.88% (active)
Cc1cc(C)nc(NS(=O)(=O)c2ccc(N/C(N)=N/c3nccc(-c4ccccc4)n3)cc2)n1 | 53.8%
O=C(CSc1nnc(-c2c[nH]c3ccccc23)n1-c1ccccc1)c1ccc(Cl)cc1 | 92.4%
C=C1CCC2C3(C)COC(c4cccc(F)c4)OC3CCC2(C)C1CC(O)C1=CCOC1=O (stereo not given) | 40.4%
COc1ccc(-c2ccc(SCC(=O)Nc3ccc(C#N)cc3)nn2)cc1 | 89.2%
CCOc1ccc2ncc(C#Cc3cncc(C(=O)Nc4ccc(CN5CCN(C)CC5)c(C(F)(F)F)c4)c3)n2n1 | 1.01% (active)
O=c1[nH]c2ccc(Cl)cc2cc1CSc1ccc(Nc2nccc(-c3ccc(Cl)cc3)n2)cc1 | 54.2%
CCCSc1nc(NC2CC2)c(C#N)c(-c2ccc(OC)cc2)n1 | 98.4%
CC(=O)Nc1ccc(-c2cn(-c3cccc(C(=O)Nc4ccc(Cl)c(C(F)(F)F)c4)c3)nn2)cn1 | 16.1%
CN1CCN(Cc2ccc(C(=O)Nc3cccc(Nc4ccc5c(O)cccc5n4)c3)cc2C(F)(F)F)CC1 | 4.88% (active)
O=C(NC(=S)N1CCN(c2ncnc3c2cnn3-c2ccccc2)CC1)c1ccc(Cl)cc1 | 13.9%
O=S(=O)(Nc1ncccn1)c1ccc(-n2c(-c3ccc(Br)cc3)nc(-c3ccccc3)c2-c2ccccc2)cc1 | 45.2%
CC1(c2ccccc2)NC(=O)N(CC(=O)Nc2ccc(C(=O)/C=C/c3ccc(Cl)cc3)cc2)C1=O (stereo not given) | -13.3% (active)
COc1cc(NC(=O)CSc2nnc(-c3ccc4nc(-c5ccc(Cl)cc5)[nH]c4c3)o2)cc(OC)c1OC | 48%
COc1cnc2c(c1)C(=O)c1c-2n(CCCNC(C)C)c(=O)c2cc(OC)c(OC)cc12 | 2.52% (active)
CCOC(=O)C(Cc1ccccc1)N1C(=O)/C(=C/N2N=C(c3ccc(OC)cc3)CC2c2ccc3ccccc3c2)SC1=S (stereo not given) | 6.53% (active)
C=C1CCC2C3(C)COC(c4c(F)cccc4F)OC3CCC2(C)C1C/C=C1/C(=O)OCC1O (stereo not given) | 14.8%

SMILES | growth
COc1nccnc1NS(=O)(=O)c1ccc(NC2=C(Cl)C(=O)c3nc(C)ccc3C2=O)cc1 | 115%
COc1cccc(-c2ccnc(/N=C(\N)Nc3ccc(S(=O)(=O)Nc4nc(C)cc(C)n4)cc3)n2)c1 | 100%
N#Cc1ccc(-c2nn(-c3ccc(C(=O)O)cc3)cc2CNc2cccc(Br)c2)cc1 | 40.2%
COc1ccc(OC)c(-c2cc(-c3c[nH]c4ccccc34)nc(N)c2C#N)c1 | 8.54% (active)
COc1cc2c(c(OC)c1OC)C(=O)CC(c1cccc(NC(=O)c3cccc(N)c3)c1)O2 (stereo not given) | 47.7%
O=C(NCCCCCCCCCC[P+](c1ccccc1)(c1ccccc1)c1ccccc1)c1ccc(-n2nc(-c3ccccc3O)nc2-c2ccccc2O)cc1 | 1.87% (active)
COc1ccc(-c2nc(-c3ccccc3)c(-c3ccccc3)n2-c2ccc(S(=O)(=O)Nc3ncccn3)cc2)cc1OC | 68.9%
O=c1cc(-c2ccccc2)oc2cc(OCCCCNCc3ccccc3)cc(O)c12 | -29.7% (active)
CN1CCN(c2ccc(C(=O)/C=C/c3cc(C(F)(F)F)ccc3Cl)cc2)CC1 | 1.37% (active)
COc1cccc(/C=N/NC(=O)c2ccc3nc(-c4ccc(Cl)cc4)[nH]c3c2)c1O | -36.8% (active)
COc1ccc(-c2nc(Nc3ccccc3S(N)(=O)=O)c3ccccc3n2)cc1 | 23%
COc1cc(/C=C/C(=O)c2cc(OC)c(OC)c(OC)c2)ccc1Oc1nc(Nc2ccc(F)cc2)nc(N(C)C)n1 | -5.9% (active)
CCCn1c(=O)c2[nH]c(-c3ccc(OCc4nc5ccc(C)cc5[nH]4)cc3)nc2n(CCC)c1=O | 11.6%
COc1cc2c3c(n(CCCNC(C)C)c(=O)c2cc1OC)-c1nc2c(cc1C3=O)OCO2 | 2.57% (active)
O=C1c2ccccc2C(=O)c2c1c(C(=O)c1ccc(Cl)cc1)n1c2ccc2c3ccccc3ccc21 | 104%
CN(C)c1ccc(/C=C/c2nc3ccccc3c(=O)n2CC(=O)Nc2ccccc2)cc1 | 75.5%
N#Cc1c(NC(=O)c2ccc(C(F)(F)F)cc2C(F)(F)F)sc2c1CCC(=O)C2 | -11.3% (active)
O=C(CSc1nnc(-c2c[nH]c3ccccc23)n1-c1ccccc1)Nc1ccc(C(=O)/C=C/c2ccc(Br)cc2)cc1 | 72.3%
CC(C)C1=C[C@@]23CC[C@@H]4[C@](C)(CCC[C@]4(C)C(=O)NCc4ccccc4)[C@H]2C[C@@H]1[C@H]1C(=O)CCC(=O)[C@H]13 | 44.4%
Cc1cccc(NC(=O)CSc2nc3ccc(F)cc3c(=O)n2-c2ccc(Cl)cc2)c1C | 61.9%
